CtBP-E1A inh = CtBP/E1A binding inhibition; AlphaScreen GST-E1A/His-CtBP binding, 1536-well; stronger effect = lower value; activity change, % (concentration not given with the values); 340,000 tested, 0.49% active; AID 651724
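AlphaScreen with 125 nM GST-E1A and 125 nM His-CtBP (5X stocks) in Tris pH 8.0, 300 mM NaCl, BSA, Tween 20, TCEP. Compounds preincubated 2 h at 37 deg C, then glutathione donor/nickel acceptor beads added for 1 h at 37 deg C in dark.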
CCT modulator = modulators of cytosolic chaperonin (CCT/TRiC) activity | AID 651819 | purified chaperonin ATPase assay, HTRF ADP detection, 30 min | activity change, % (concentration not given with the values), hits read low | 360,000 tested, 0.3% active; in the data active = activity change below about -30%
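TRiC (40 or 20 nM final, by batch activity) in 30 mM Tris pH 7.4, 100 mM KCl, 5 mM MgCl2, 1 mM DTT was treated with compound at 76 uM single dose, then 10 uM ATP, 30 min at 37 °C. ADP was read by HTRF Transcreener.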
pAkt inh = inhibitors of Akt phosphorylation. activity change, % for hits at 50 µM. Neuro2A IGF-stimulated pAkt S473 HTRF, 20 min; stronger effect = lower value. 360,000 tested, 0.32% active; in the data active = activity change below about -80%; inconclusive = mostly about -51% to -80%
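Neuro2A cells (4,500/well, DMEM with 0.5% FBS) were treated with compound at a single 50 µM final concentration, stimulated with 6 nM IGF for 20 min at 37 °C, and lysed. Phospho-Akt Ser473 was read by HTRF as 665/615 ratio ×10^4.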
Six1-Eya2 inh = Six1/Eya2 interaction inhibition. Q15475+O00167. AlphaScreen GST-Six1/His-Eya2 binding, biochemical; stronger effect = lower value. activity change, % (no concentration beside the values). 360,000 tested, 0.56% active
Target sequence (O00167 whole entry, looked up): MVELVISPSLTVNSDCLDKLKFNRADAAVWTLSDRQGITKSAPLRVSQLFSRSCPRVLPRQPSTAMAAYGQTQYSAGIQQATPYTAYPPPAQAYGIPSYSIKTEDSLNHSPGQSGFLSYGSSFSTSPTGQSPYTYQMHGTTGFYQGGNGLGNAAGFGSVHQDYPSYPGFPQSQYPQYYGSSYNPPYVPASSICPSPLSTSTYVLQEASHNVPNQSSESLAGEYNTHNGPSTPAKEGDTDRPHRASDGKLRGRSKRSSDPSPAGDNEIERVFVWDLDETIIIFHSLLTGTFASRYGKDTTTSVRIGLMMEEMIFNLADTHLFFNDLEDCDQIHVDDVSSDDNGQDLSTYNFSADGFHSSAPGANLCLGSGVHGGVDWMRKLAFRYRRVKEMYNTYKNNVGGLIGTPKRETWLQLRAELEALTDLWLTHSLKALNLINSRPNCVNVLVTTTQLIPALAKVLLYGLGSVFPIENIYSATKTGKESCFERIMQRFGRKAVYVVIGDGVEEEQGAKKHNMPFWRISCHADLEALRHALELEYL
Target sequence (Q15475 whole entry, looked up): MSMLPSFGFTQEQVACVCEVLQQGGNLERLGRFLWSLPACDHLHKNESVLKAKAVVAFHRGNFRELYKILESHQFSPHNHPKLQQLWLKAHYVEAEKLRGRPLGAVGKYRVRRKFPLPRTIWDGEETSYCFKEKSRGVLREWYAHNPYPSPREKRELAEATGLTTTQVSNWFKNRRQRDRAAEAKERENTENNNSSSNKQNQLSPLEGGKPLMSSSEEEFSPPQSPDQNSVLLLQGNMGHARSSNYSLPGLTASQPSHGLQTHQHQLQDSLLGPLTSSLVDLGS
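Homogeneous AlphaScreen proximity assay pairing GST-Six1 with His-tagged Eya2 (added as 5X mix: 250 nM and 500 nM) in 50 mM Tris pH 8.0, 300 mM NaCl, 1 mM TCEP. Glutathione donor and nickel acceptor beads; 1 h, 37 °C, dark.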
Of the large screens only hits and unclear results are named; the others gave an inactive call. The list is not random: actives were taken first. Their share in the collection is about 1.3%. Cut-off read from the data, not from the text of the source, unless noted: active = activity change below about -65%; inconclusive = mostly about -30% to -63%; inactive = weaker than that.

Cc1nnc(SCC(=O)N2CCN(c3ccccc3F)CC2)n1C1CC1	CCT modulator -97
C=CCNC(=S)Nc1cccc2[nH]ncc12	CCT modulator -32
CCC(C)(C)NC(=O)CN(C(=O)c1ccc(N2CCCC2)nc1)c1ccc(F)cc1	none (no result: CtBP-E1A inh)
CN1CCN(C2=C(NS(=O)(=O)c3ccccc3)C(=O)c3ccccc3C2=O)CC1	none
COc1ccccc1S(=O)(=O)N(C)C[C@@H]1OCc2cnnn2CCCC(=O)N([C@@H](C)CO)C[C@@H]1C	none
COc1ccccc1NC(=O)CN1C(=O)COc2ccc(S(=O)(=O)N3CCOCC3)cc21	none
COc1ccc(-c2c(C(C)=O)c(C)nc3sc4c(c23)NC(c2ccccc2)NC4=O)cc1 (stereo not given)	pAkt inh -85%
CC(C)c1ccc(Nc2n[nH]c(=S)s2)cc1	CCT modulator -62.7
CCOc1ccc(N2CC(C(=O)NCC(=O)Nc3ccc(F)c(F)c3F)CC2=O)cc1 (stereo not given)	CCT modulator -55.3
O=C(Nc1ccc2c(c1)OCCO2)C1CCCN1S(=O)(=O)c1ccc(Cl)cc1 (stereo not given)	pAkt inh -111.1%
CC12CCC(=O)N1C(C(=O)Nc1cc(Cl)ccc1N1CCCC1)CS2 (stereo not given)	none
O=C(NC1=NCCS1)C12CC3CC(CC(C3)C1)C2	none
CCn1cc(C(=O)N2CCCc3ccccc32)c2cc(OC)c(OC)cc2c1=O	CCT modulator -30.2
O=C(Nc1ccccc1)N1CCC(C(=O)N2CCCC(C(F)(F)F)C2)CC1 (stereo not given)	none
CCN(CC1CCCN(CCc2cccc(OC)c2)C1)C(=O)c1ccoc1C (stereo not given)	none
CCOC(=O)C1=C(C)NC2=C(C(=O)C(C(=O)OCC)C(c3ccc(OC)cc3)C2)C1c1ccccn1 (stereo not given)	pAkt inh -108%
O=C1/C(=C/c2ccc(S(=O)(=O)O)cc2S(=O)(=O)O)CCc2ccccc21	none
CC[C@]12c3[nH]c4ccc(Cl)cc4c3CCN1C(=O)[C@@H](CC(=O)NCCCn1ccnc1)C[C@@H]2C(=O)N1CCN(C(=O)C2CC2)CC1	none
COC(=O)C1OC2(OC1C(=O)OC)c1ccccc1-c1ccccc12 (stereo not given)	pAkt inh -120%
CN1CCN(C(=O)c2cccc(-c3cnc4cnc(-c5ccccc5Oc5ccccc5)cn34)c2)CC1	none
CCCC(=O)Nc1ccccc1NC(C)=O	CCT modulator -31
COC(=O)[C@]12CCCCC=C1N(Cc1ccc3c(c1)OCO3)C(=O)[C@H](CC(=O)N1CCC(c3ccccc3)CC1)C2	none (no result: CCT modulator)
Cc1cc(SCC(=O)c2ccc(O)c(O)c2)nc2ccccc12	none
Cn1c(=O)c2cc(NC(=O)NCCc3ccccc3)ccc2n1Cc1cccc(C(F)(F)F)c1	none
Cc1ccccc1S(=O)(=O)N1[C@@H](c2ccc(F)cc2)C(C(=O)O)=CC[C@H]1c1ccc(Cl)cc1	none
COc1ccc(OC)c(NC2=NC3(CCCCC3)N=C(N)N2)c1	CtBP-E1A inh -73, Six1-Eya2 inh -84
COc1cc2[nH]c(=S)nc(NCc3ccccc3)c2cc1OC	CtBP-E1A inh -81.5, Six1-Eya2 inh -78.5
Oc1cccc(C(Nc2nccs2)c2ccc3cccnc3c2O)c1 (stereo not given)	CtBP-E1A inh -81, Six1-Eya2 inh -83
NC(=O)c1c(NC(=O)c2ccc(N3C(=O)CCC3=O)cc2)sc2c1CCCC2	Six1-Eya2 inh -68.4 (no result: CtBP-E1A inh)
CCCN(CC(=O)Nc1ccccc1OC)C(=O)Cc1ccc2c(c1)CCC2	none
COc1ccc(CCNC(=O)c2ccc(N3CCCC3=O)cc2)cc1OC	CCT modulator -31.8
CN(C)c1ccc(NC(=O)COC(=O)c2cc(Cl)ccc2[N+](=O)[O-])cc1	CCT modulator -90, Six1-Eya2 inh inconclusive
CC(C)c1ccc(Oc2cccc(C(=O)/C(C#N)=C/N(C)C)c2)cc1	none
COc1ccc(/C=C/C(=O)Nc2ccccc2C(=O)O)cc1	CCT modulator -36
CC(NC(=O)COC(=O)c1ccccc1O)C1CC2CCC1C2 (stereo not given)	none
Cc1cc(C)c2c(N)c(C(=O)Nc3ncc(C)s3)sc2n1	pAkt inh -94%
CC1(C)CC(=O)C2=C(C1)NC(SCC(=O)Nc1ccccc1)=C(C#N)C2c1ccco1 (stereo not given)	none
O=S(=O)(NC1CCCCC1N1CCN(c2ccc(F)cc2)CC1)c1ccccc1 (stereo not given)	none (no result: CtBP-E1A inh, pAkt inh)
COc1cc2nc(=S)n(CCCN3CCOCC3)c(N)c2cc1OC	CtBP-E1A inh -88, Six1-Eya2 inh -85
CCOC(=O)C1(C)NC(c2cccs2)C2C(=O)N(c3ccccc3)C(=O)C21 (stereo not given)	none
CCOC(=O)C1CCN(C2=C(NS(=O)(=O)c3ccc(Br)cc3)C(=O)c3ccccc3C2=O)CC1	Six1-Eya2 inh -80 (no result: CtBP-E1A inh)
CCC(=O)Nc1ccccc1C(=O)OCC(=O)c1cccc2ccccc12	pAkt inh -118%
CC1CCN(C(=O)COC(=O)c2cc(Cl)c3c(c2)OCO3)CC1	none
O=C(Nc1ccc(S(=O)(=O)N2CCCC2)cc1)c1cccc(OC(F)F)c1	none
CCN=C1SC(CC(=O)NC2CCCCC2)C(=O)N1CC (stereo not given)	none
Cc1ccc(N(C(=O)c2csnn2)C(C(=O)NC2CCCC2)c2ccccn2)c(C)c1 (stereo not given)	none
CCn1c(SCc2nc3sc(C(=O)O)c(C)c3c(=O)[nH]2)nc2ccccc21	Six1-Eya2 inh -68 (no result: pAkt inh)
O=[N+]([O-])c1ccc2c(OCc3nnc(-c4ccccc4Br)o3)ncnc2c1	CtBP-E1A inh -85, Six1-Eya2 inh -70
COc1ccc(CNC(=O)c2ccc(CS(=O)(=O)c3ccc(Br)cc3)o2)cc1	none
CC(=O)Nc1c(Cl)cc(Cl)c2c1Cc1cc(Cl)ccc1-2	CCT modulator -47.9
Cc1cc(/C=C(/C#N)c2nc3ccccc3[nH]2)c(C)n1-c1cc(C(=O)O)cc(C(=O)O)c1	CtBP-E1A inh -66, Six1-Eya2 inh -69
CN(C)c1ccc(C(c2ccc(N(C)C)cc2)c2ccc([N+](=O)[O-])cc2)cc1	CtBP-E1A inh inconclusive, Six1-Eya2 inh -83
O=C1C(Cl)=C(NC(=O)c2ccccc2)C(=O)C(Cl)=C1NC(=O)c1ccccc1	Six1-Eya2 inh -73
Cc1ccc(NC(=O)NCc2cccn2C)cc1C	none
O=S(=O)(c1ccccc1)N1CCN(c2cc(-c3ccccc3)nc3ncnn23)CC1	pAkt inh -88%
Cc1c(CC(=O)O)c(=O)oc2c(C)c3occ(-c4ccc(F)cc4)c3cc12	CtBP-E1A inh -72.5
COc1cc2[nH]c(=S)nc(NCc3ccc(C)cc3)c2cc1OC	Six1-Eya2 inh -74.4 (no result: CtBP-E1A inh)
CN(Cc1ccccc1)C(NC(=O)c1ccccc1)C(Cl)(Cl)Cl (stereo not given)	CCT modulator -39
Oc1c(CN2CCN(c3ccccc3)CC2)cc(Br)c2cccnc12	none
Cn1nnnc1SCc1ccc(C(=O)Nc2nccs2)cc1	CtBP-E1A inh -80, Six1-Eya2 inh -70
CCOC(=O)N1CCN(Cc2ccccc2Cl)CC1	none
COc1cc2[nH]c(=O)n(CCC(=O)N3CCc4ccccc4C3)c(=O)c2cc1OC	none
COC(=O)c1ccccc1NC(=O)COC(=O)c1ccccc1N=Nc1ccc(N(C)C)cc1	CtBP-E1A inh inconclusive, Six1-Eya2 inh inconclusive
CCOC(=O)c1cc(S(=O)(=O)N2CCC(C)CC2)cn1C	none (no result: CtBP-E1A inh)
O=C1NC(c2ccccc2Cl)Nc2ccccc21 (stereo not given)	pAkt inh -111%
CC(=O)Nc1ccc(S(=O)(=O)N2CCC(C(=O)NC3CCCC3)CC2)cc1	none
O=C(CSc1nc2ccccc2o1)Nc1nncs1	pAkt inh -116%
